Experimental data as given in PubChem BioAssay (NCI).
Compounds without any hit were thinned out: in the full panel of roughly 83,000, 20% have a hit.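 Each cell line was grown in a 96-well plate and treated with one concentration of compound for 48 hours. Values below 10 were considered active.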 Active and inactive are the calls of the source.

Assays:
Test in all cases: NCI-60 one-dose screen, 48 h (100 = growth as untreated, 0 = no growth, -100 = all killed)
Conditions in all cases: 10 µM
[1] = tested on: HT29 colon
[2] = tested on: SNB-75 CNS
[3] = tested on: SNB-19 CNS
[4] = tested on: U251 CNS
[5] = tested on: PC-3 prostate
[6] = tested on: SK-MEL-5 melanoma
[7] = tested on: UACC-62 melanoma
[8] = tested on: LOX IMVI melanoma
[9] = tested on: SK-MEL-28 melanoma
[10] = tested on: SK-MEL-2 melanoma
[11] = tested on: SN12C renal
[12] = tested on: UO-31 renal
[13] = tested on: TK-10 renal
[14] = tested on: ACHN renal
[15] = tested on: CAKI-1 renal
[16] = tested on: A498 renal
[17] = tested on: CCRF-CEM leukemia
[18] = tested on: MOLT-4 leukemia
[19] = tested on: SR leukemia

Measured: growth

COc1ccc(-c2cc(/C=C3\C(=O)Nc4ccc(Cl)cc43)[nH]n2)cc1OC
inactive: [1] 93.5% | [2] 64.2% | [3] 90.9% | [4] 95.2% | [5] 88.4% | [6] 73% | [7] 95.9% | [8] 90.5% | [9] 99.3% | [10] 99.5% | [11] 87.1% | [12] 71.1% | [13] 90% | [14] 79.4% | [15] 81.3% | [16] 76% | [17] 72.2% | [18] 57.5% | [19] 55.2%

COc1cc(/C=C\c2cc(OC)c(OC)c(OC)c2)cc(NS(=O)(=O)c2ccc(Cl)cc2)c1OC
inactive: [2] 49.1% | [3] 58.4% | [4] 20.5% | [5] 13.7% | [6] 24.3% | [7] 39.3% | [8] 35.8% | [9] 70.8% | [10] 17.8% | [11] 27.2% | [12] 35.9% | [13] 55.2% | [14] 39% | [15] 37.1% | [17] 14.6% | [19] 14.4%
active: [1] 5.17% | [16] -5.88%

Nc1nc(N)c(NC(=O)CNc2ccc(C(=O)O)cc2)c(N)n1
inactive: [1] 107% | [2] 76% | [3] 105% | [4] 105% | [5] 101% | [6] 103% | [7] 101% | [8] 98.3% | [9] 97.9% | [10] 102% | [11] 97.1% | [12] 94.1% | [13] 108% | [14] 115% | [15] 91.5% | [16] 101% | [18] 107%

O=C1/C(=C/c2ccc([N+](=O)[O-])o2)Oc2ccccc21
active: [1] -15.3% | [7] -55% | [8] -60.7% | [11] -2.18% | [12] -61.5% | [13] -55.8% | [14] -9.64% | [15] -4.42% | [17] -1.87% | [19] 9.39%
inactive: [2] 74.7% | [3] 89.4% | [4] 47.5% | [5] 42.8% | [6] 55.7% | [9] 21.5% | [10] 17.2% | [16] 70.3%

COc1cc(Nc2ncnc(Nc3ccc4c(n3)NC(=O)C(C)(C)O4)n2)cc(OC)c1OC
active: [1] -12.6% | [2] -80.3% | [8] -27% | [12] -6.15% | [13] -36.4% | [15] -10.2% | [16] -75.1% | [19] 9.18%
inactive: [3] 31.1% | [4] 15.9% | [5] 25.5% | [6] 48.2% | [7] 20.3% | [9] 51.2% | [10] 46.5% | [11] 18.9% | [14] 14.6% | [17] 25.1% | [18] 33.9%

Cn1c([N+](=O)[O-])cnc1/C=C1\Oc2ccc(Cl)cc2C1=O
inactive: [2] 15.7% | [16] 12.3% | [19] 11.6%
active: [1] -10.1% | [3] -10.5% | [4] -18.2% | [5] -17.9% | [6] -92.7% | [7] -74.2% | [8] -57.5% | [9] -22.1% | [10] -42.2% | [11] -10.9% | [12] -31.9% | [13] -23% | [14] -2.7% | [15] -22.9% | [17] -11.8% | [18] -1.82%

C#Cc1ccc(-n2c(/C=C/c3ccc(Cl)c(F)c3)nc3ncccc3c2=O)cc1
inactive: [3] 22%
active: [1] -53.5% | [2] -64.7% | [4] -53.9% | [5] 2.16% | [6] -97.5% | [7] -55.9% | [8] -57% | [9] -8.26% | [10] -60.2% | [11] -4.94% | [12] -82.5% | [13] -44.6% | [14] 0.478% | [15] -14.2% | [16] -39% | [17] 1.54% | [18] -18.6% | [19] -25.2%

CCOCC(=O)C(C#N)c1ccc(Cl)c(Cl)c1 (stereo not drawn)
inactive: [1] 104% | [2] 78.2% | [3] 107% | [4] 94.7% | [5] 87% | [6] 96% | [7] 95.4% | [8] 100% | [9] 100% | [10] 115% | [11] 97.8% | [12] 82.8% | [13] 105% | [14] 91.3% | [15] 90% | [16] 91.6% | [17] 86.8% | [18] 101% | [19] 88.2%

C#Cc1ccc(-n2c(/C=C/c3ccc(O)cc3)nc3ncccc3c2=O)cc1
inactive: [1] 109% | [3] 82% | [4] 62.5% | [5] 65.3% | [6] 22.3% | [7] 29.1% | [8] 55.5% | [9] 51.7% | [10] 19.9% | [11] 75.9% | [12] 34.3% | [13] 93.7% | [14] 49.8% | [15] 55.9% | [18] 101% | [19] 18.1%
active: [2] -1.11% | [16] -1.24%

CCOC(=O)N1C/C(=C/c2ccc(OC)cc2)C(=O)/C(=C/c2ccc(OC)cc2)C1
active: [1] -58.4% | [8] -72.2% | [16] -0.589% | [17] 6.4% | [19] -16.7%
inactive: [2] 48.8% | [3] 78% | [4] 12% | [5] 46.5% | [6] 21.6% | [7] 44.6% | [9] 58.6% | [10] 75.1% | [11] 50.2% | [12] 17.1% | [13] 59.5% | [14] 39.3% | [15] 41.9% | [18] 27.3%

Cn1c([N+](=O)[O-])cnc1/C=C1\Oc2ccccc2C1=O
active: [1] -23.7% | [3] -17.3% | [4] -12.6% | [5] -21.4% | [6] -94.1% | [7] -90% | [8] -50.2% | [9] -25.9% | [10] -53.3% | [11] -18.2% | [12] -39.3% | [13] -28.8% | [14] 3.1% | [15] -23% | [16] -3.16% | [17] 2.77% | [19] 9.62%
inactive: [2] 43.8%

O=C(c1cccs1)c1ccccc1Cc1ccccc1
inactive: [1] 96.6% | [2] 94.4% | [3] 90.4% | [4] 92.5% | [5] 87.7% | [6] 97.9% | [7] 90.1% | [8] 103% | [9] 101% | [10] 96.1% | [11] 96.4% | [12] 80.3% | [13] 94.5% | [14] 100% | [15] 89.6% | [16] 58.4% | [17] 93.7% | [18] 92.5% | [19] 93.1%

COc1cc(-c2cc(/C=C3\C(=O)Nc4ccccc43)[nH]n2)cc(OC)c1OC
inactive: [1] 55.7% | [2] 44.5% | [3] 65.8% | [4] 56.1% | [5] 19% | [8] 38.6% | [9] 59.8% | [10] 27.5% | [11] 53.7% | [12] 37.2% | [13] 68.1% | [14] 51.1% | [15] 25.4% | [16] 46.5% | [17] 22.3% | [19] 34.1%
active: [6] -57% | [7] -11.1% | [18] 6.03%

COc1ccc(Nc2nc3ccc(NC(=O)NC4CCCCC4)cc3[nH]c2=O)cc1
inactive: [1] 106% | [2] 82.6% | [3] 100% | [4] 86.2% | [5] 94.7% | [6] 90.9% | [7] 94.6% | [8] 96.2% | [9] 93.1% | [10] 111% | [11] 91.6% | [12] 94.5% | [13] 117% | [14] 94.8% | [15] 87.7% | [16] 109% | [17] 91.6% | [19] 103%

Nc1c(C(=O)Nc2ccccc2Cl)sc2nc3c(cc12)C(=O)CCC3
active: [16] -10.9%
inactive: [1] 40.2% | [2] 52.4% | [3] 51.1% | [4] 73.3% | [5] 37.1% | [6] 32.5% | [7] 47.1% | [8] 55% | [9] 57.7% | [10] 35.4% | [11] 56.7% | [12] 68.9% | [13] 64.3% | [14] 57.1% | [15] 20.7% | [17] 19.4% | [18] 86.8% | [19] 42.3%

COc1cc(Nc2ccnc(NCCNc3ccnc4cc(Cl)ccc34)n2)cc(OC)c1
active: [1] 1.76% | [4] 9.32% | [6] -92.8% | [8] -37.2% | [9] -94.9%
inactive: [2] 68.7% | [3] 64.2% | [5] 46.5% | [7] 51.1% | [10] 48.7% | [11] 52% | [12] 37% | [13] 48.3% | [14] 30.7% | [15] 40.8% | [16] 39.9% | [18] 15.3%

CC(C)(C)c1cc(Br)cc(C(C)(C)C)c1O
inactive: [1] 113% | [2] 95.7% | [3] 104% | [4] 99.8% | [5] 94.4% | [6] 102% | [7] 99.3% | [8] 99.1% | [9] 112% | [10] 118% | [11] 96.5% | [12] 86.6% | [13] 113% | [14] 106% | [15] 89.5% | [16] 120% | [18] 96% | [19] 92.3%
